Measured values from PubChem BioAssay (NCI).
The panel holds about 83,000 compounds, 20% with a hit somewhere; the sample as a whole holds those more often.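 In brief: 96-well plates, 48 h treatment, single concentration, percent growth endpoint.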 Activity calls are given as the source filed them. The calls were made as follows: active = growth percent below 10; inactive = the rest.

Key:
Assay in all cases: NCI-60 one-dose screen, 48 h (100 = growth as untreated, 0 = no growth, -100 = all killed)
Conditions in all cases: 10 µM unless noted
NCI-H23 lung = tested on: NCI-H23 lung
NCI-H226 lung = tested on: NCI-H226 lung
NCI-H322M lung = tested on: NCI-H322M lung
HOP-62 NSCLC = tested on: HOP-62 NSCLC
NCI-H460 lung = tested on: NCI-H460 lung
HOP-92 NSCLC = tested on: HOP-92 NSCLC
786-0 renal = tested on: 786-0 renal
COLO 205 colon = tested on: COLO 205 colon
NCI-H522 lung = tested on: NCI-H522 lung
A549/ATCC NSCLC = tested on: A549/ATCC NSCLC

Measured: growth

CCCCCCCCCCCCCCCC(=O)OCC1OC(n2cnc3c(=S)nc(N)[nH]c32)C(OC(=O)CCCCCCCCCCCCCCC)C1OC(=O)CCCCCCCCCCCCCCC (stereo not given)
inactive: NCI-H23 lung 66.2% | NCI-H226 lung 76.7% | NCI-H322M lung 72.2% | HOP-62 NSCLC 47.8% | NCI-H460 lung 63.4% | HOP-92 NSCLC 56% | 786-0 renal 61% | COLO 205 colon 90%

CCN1CCN(Cc2ccc(NC(=O)Nc3nc4ccc(Oc5ccnc(C(=O)NC)c5)cc4s3)cc2C(F)(F)F)CC1
active: NCI-H23 lung -12.2% | NCI-H226 lung -1.71% | HOP-62 NSCLC -13% | NCI-H460 lung -66.7% | HOP-92 NSCLC -68.3% | NCI-H522 lung -46.5% | COLO 205 colon -40.5%
inactive: NCI-H322M lung 17.1%

CN(CC(=O)N(Cc1ccc(C2CCCCC2)cc1)c1ccc(C(=O)NO)cc1)S(=O)(=O)c1c(F)c(F)c(F)c(F)c1F
inactive: NCI-H23 lung 53.9% | NCI-H226 lung 100% | NCI-H322M lung 90% | HOP-62 NSCLC 103% | NCI-H460 lung 99.5% | HOP-92 NSCLC 95% | A549/ATCC NSCLC 102% | COLO 205 colon 67.9%

COc1ccc2[nH]c(=O)c(/C=C/C(=O)c3ccc(Nc4nccc(-c5ccc6ccccc6c5)n4)cc3)cc2c1
inactive: NCI-H23 lung 104% | NCI-H226 lung 96.6% | NCI-H322M lung 97.7% | HOP-62 NSCLC 102% | NCI-H460 lung 102% | HOP-92 NSCLC 81.8% | A549/ATCC NSCLC 97.3% | 786-0 renal 93.5% | COLO 205 colon 104%

O=C(Nc1cccc2[nH]c(C(F)(F)F)nc12)c1ccc(Br)cc1F
inactive: NCI-H226 lung 36.4% | NCI-H322M lung 57% | HOP-62 NSCLC 45.3% | NCI-H460 lung 15.1% | A549/ATCC NSCLC 16.7% | 786-0 renal 35.8% | COLO 205 colon 26%
active: NCI-H23 lung 1.94% | HOP-92 NSCLC -14.9%

ClC1=C2NC=NC2n2c(nnc2-c2ccc(Cl)cc2)N1 (stereo not given)
inactive: NCI-H23 lung 107% | NCI-H226 lung 96.2% | NCI-H322M lung 110% | HOP-62 NSCLC 98.7% | NCI-H460 lung 106% | HOP-92 NSCLC 109% | A549/ATCC NSCLC 81.4% | 786-0 renal 97.2% | COLO 205 colon 89.8%

CSc1nc(NCCCNc2ccnc3cc(Cl)ccc23)cc(-c2ccccc2)n1
active: COLO 205 colon -76%
inactive: NCI-H23 lung 67.6% | NCI-H226 lung 84.4% | NCI-H322M lung 85.5% | HOP-62 NSCLC 81.3% | NCI-H460 lung 70% | HOP-92 NSCLC 33.5% | A549/ATCC NSCLC 74.3% | 786-0 renal 72.9%

CCOC(=O)c1cnc2ccc(OC)cc2c1Nc1cccc(S(=O)(=O)NC)c1
inactive: NCI-H23 lung 91.8% | NCI-H226 lung 108% | NCI-H322M lung 99.8% | HOP-62 NSCLC 99.6% | NCI-H460 lung 114% | HOP-92 NSCLC 112% | 786-0 renal 77.1% | COLO 205 colon 134%

COc1cccc(-c2cn3c(ccc4ccccc43)n2)c1
inactive: NCI-H23 lung 49.8% | NCI-H226 lung 43.9% | NCI-H322M lung 56.4% | HOP-62 NSCLC 25.8% | NCI-H460 lung 17.8% | HOP-92 NSCLC 64.2% | A549/ATCC NSCLC 55% | 786-0 renal 44.4% | COLO 205 colon 11.4%

CCCCCCCCCCCCNC(=O)[C@H]1CSC(c2ccc(OC)c(F)c2)N1 (stereo not given in full)
active: NCI-H23 lung -78.2% | NCI-H226 lung -71.4% | NCI-H322M lung -98.4% | HOP-62 NSCLC -81.8% | NCI-H460 lung -71.8% | HOP-92 NSCLC -93.8% | A549/ATCC NSCLC -88.5% | 786-0 renal -96.6% | COLO 205 colon -81.5%

NS(=O)(=O)N(c1cc(C(F)(F)F)cc(C(F)(F)F)c1)C1CCN(Cc2ccc(F)cc2)CC1
inactive: NCI-H23 lung 55.5% | NCI-H226 lung 69.3% | NCI-H322M lung 81.7% | HOP-62 NSCLC 77.3% | NCI-H460 lung 58.4% | HOP-92 NSCLC 34.9% | A549/ATCC NSCLC 66.5% | 786-0 renal 55.5%
active: COLO 205 colon -62.7%
